The values that follow come from the supplement of paper PMC13380429.

Experiment [1] concerns Vero E6 infected with SARS-CoV-2. Nature of the experiment: morphology score (similarity to uninfected cells); higher = more like uninfected cells. To be noted: 24 h.
Experiment [2] has the same test system. Nature of the experiment: SARS-CoV-2 infection rate relative to infected DMSO; higher = more infection, active = 60 or less. The note with it: 24 h.

`Cc1ccc(C(=O)Nc2ccc(S(=O)(=O)O)c3cc(S(=O)(=O)O)cc(S(=O)(=O)O)c23)cc1NC(=O)c1cccc(NC(=O)Nc2cccc(C(=O)Nc3cc(C(=O)Nc4ccc(S(=O)(=O)O)c5cc(S(=O)(=O)O)cc(S(=O)(=O)O)c45)ccc3C)c2)c1` [suramin] (10 µM) yielded a morphology score in experiment [1] of 0.13. Besides, the SARS-CoV-2 infection rate in experiment [2] is 101% (inactive).

With `COC(=O)N[C@H](C(=O)N1CC2(CC2)C[C@H]1c1nc(-c2ccc3c(c2)C(F)(F)c2cc(-c4ccc5[nH]c([C@@H]6[C@H]7CC[C@H](C7)N6C(=O)[C@@H](NC(=O)OC)C(C)C)nc5c4)ccc2-3)c[nH]1)C(C)C` [ledipasvir] (10 µM), the morphology score in experiment [1] amounted to 0.191. Moreover, the SARS-CoV-2 infection rate in experiment [2] is 99.5% (inactive).

Regarding `O=C(O)C(F)(F)C(F)(F)C(F)(F)C(F)(F)C(F)(F)C(F)(F)C(F)(F)F` [ammonium-perfluorocaprylate] (10 µM), the morphology score in experiment [1] was -0.0312. For the same compound, in experiment [2], the SARS-CoV-2 infection rate is 112% (inactive).

In turn, `CC1(C)CC(=O)C(C2C3=C(CC(C)(C)CC3=O)Oc3ccccc32)C(=O)C1` (stereo not given) (10 µM) displayed a morphology score in experiment [1] of 0.28. Besides, the SARS-CoV-2 infection rate in experiment [2] was 98% (inactive).

In turn, `CNCCC(Oc1ccccc1OC)c1ccccc1` (stereo not given) [nisoxetine] (10 µM) displayed a morphology score in experiment [1] of 0.135. The SARS-CoV-2 infection rate in experiment [2] was 96.5% (inactive).

For `O=C(OCCO)c1ccccc1O` [2-hydroxyethyl-salicylate] (10 µM), the morphology score in experiment [1] was -0.198. Besides, the SARS-CoV-2 infection rate in experiment [2] was 108% (inactive).

In experiment [1], `C[C@]12CC/C(=N\OCCN)C[C@@H]1C(=O)C[C@@H]1[C@@H]2CC[C@]2(C)C(=O)CC[C@@H]12` [istaroxime] (0.833333 µM) registered a morphology score of 0.151. Moreover, in experiment [2], the SARS-CoV-2 infection rate was 102% (inactive).

As to `Nc1ccc(S(=O)(=O)Nc2ccc(Cl)nn2)cc1` [sulfachlorpyridazine] (10 µM), the morphology score in experiment [1] came out at 0.104. The SARS-CoV-2 infection rate in experiment [2] is 108% (inactive).

In the case of `C[C@H](O)[C@H](O)[C@H]1CNc2nc(N)[nH]c(=O)c2N1` [sapropterin] (10 µM), the morphology score in experiment [1] is -0.0335. Further, in experiment [2], the SARS-CoV-2 infection rate was 95.5% (inactive).

With `Oc1ccc(-c2nc3cc(O)cc(Br)c3o2)cc1` (10 µM), the morphology score in experiment [1] amounted to 0.128. Moreover, in experiment [2], the SARS-CoV-2 infection rate is 94.5% (inactive).

In the case of `C[C@@H]([C@@H](O)c1ccc(O)cc1)N1CCC(O)(c2ccccc2)CC1` [traxoprodil] (10 µM), in experiment [1], the morphology score was -0.037. Also, the SARS-CoV-2 infection rate in experiment [2] is 108% (inactive).

With `CC(C)=CCC[C@](C)(O)[C@@H]1CC=C(C)CC1` [levomenol] (10 µM), the morphology score in experiment [1] was -0.0548. Besides, the SARS-CoV-2 infection rate in experiment [2] was 104% (inactive).

`CC(C)(O)[C@@H]1[C@H]2OC(=O)[C@@H]1[C@]1(O)C[C@H]3O[C@]34C(=O)O[C@H]2[C@]14C` [picrotin] (10 µM) yielded a morphology score in experiment [1] of 0.0343. The SARS-CoV-2 infection rate in experiment [2] is 111% (inactive).

`C[C@H]1COC2=C1C(=O)C(=O)c1c2ccc2c1CCCC2(C)C` [cryptotanshinone] (10 µM) had a morphology score in experiment [1] of 0.0318. For the same compound, the SARS-CoV-2 infection rate in experiment [2] is 100% (inactive).

For the compound `COc1ccc2c(c1)[C@]13CCCC[C@@H]1[C@H](C2)N(C)CC3` [dextromethorphan] (10 µM), in experiment [1], the morphology score was -0.0426. In experiment [2], the SARS-CoV-2 infection rate was 112% (inactive).

For `CCOC(=O)c1cncn1[C@H](C)c1ccccc1` [etomidate] (10 µM), the morphology score in experiment [1] is -0.0479. Besides, the SARS-CoV-2 infection rate in experiment [2] is 110% (inactive).

For the compound `CCOCCn1c(C2CCN(CCc3ccc(C(C)(C)C(=O)O)cc3)CC2)nc2ccccc21` [bilastine] (10 µM), the morphology score in experiment [1] came to 0.144. Further, the SARS-CoV-2 infection rate in experiment [2] was 107% (inactive).

Compound `CO/N=C(\C(=O)N[C@@H]1C(=O)N2C(C(=O)O)=C(COC(N)=O)CS[C@H]12)c1ccco1` (10 µM) returned a morphology score in experiment [1] of 0.0841. The SARS-CoV-2 infection rate in experiment [2] was 98.5% (inactive).

As for `CC(C)[C@@H](CS(=O)(=O)C(C)C)N1C(=O)[C@@](C)(CC(=O)O)C[C@H](c2cccc(Cl)c2)[C@H]1c1ccc(Cl)cc1` (10 µM), in experiment [1], the morphology score is -0.12. Moreover, in experiment [2], the SARS-CoV-2 infection rate is 114% (inactive).

As to `Cc1cc(O)c(C(C)C)cc1Cl` [chlorothymol] (10 µM), the morphology score in experiment [1] was -0.0977. Moreover, the SARS-CoV-2 infection rate in experiment [2] is 104% (inactive).

In the case of `O=C(O)c1ccc2nc(-c3cc(Cl)cc(Cl)c3)oc2c1` [tafamidis-meglumine] (10 µM), in experiment [1], the morphology score is 0.242. The SARS-CoV-2 infection rate in experiment [2] was 90.5% (inactive).

As to `Fc1cc(-c2cccc3ncc(-c4cnn(C5CCNCC5)c4)nc23)cc(F)c1CN1CCOCC1` (0.833333 µM), in experiment [1], the morphology score was 0.0457. Besides, the SARS-CoV-2 infection rate in experiment [2] is 116% (inactive).

Regarding `Cc1cnc(C(=O)O)c[n+]1[O-]` [acipimox] (10 µM), the morphology score in experiment [1] was found to be 0.0683. Moreover, the SARS-CoV-2 infection rate in experiment [2] was 108% (inactive).

Take `Nc1ccccc1NC(=O)c1ccc(CNc2nccc(-c3cccnc3)n2)cc1` [mocetinostat] (0.833333 µM): the morphology score in experiment [1] was -0.00842. The SARS-CoV-2 infection rate in experiment [2] was 104% (inactive).

Consider `COC(=O)[C@H](Cc1cccc(C(=N)N)c1)[C@@H](C)NC(=O)c1ccc(-c2cc[n+]([O-])cc2)cc1` [otamixaban] (10 µM), for which the morphology score in experiment [1] was -0.0764. Besides, in experiment [2], the SARS-CoV-2 infection rate is 100% (inactive).
